This is a sample that favours compounds with a hit; in the whole collection about 4.2% have one here.
Wnt bcat act – Wnt/beta-catenin pathway activators, primary screen, cell-based, plate reader, single point | Wnt/beta-catenin reporter cell assay, activator | activation, % at 9.35 µM | 300,000 tested, 1.2% active; in the data active = activation above about 30%, passing the limit was not always enough; inconclusive = no clear call, values can overlap the other calls;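 also: 0% = neutral control wells and 100% = positive control wells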
ssDAF12 agonist – S. stercoralis DAF-12 nuclear receptor activators, primary screen, cell-based, luminescence, HEK293, GRIP1 co-expression, lit1-tk-luc; HEK293 ssDAF-12/GRIP1 lit1-tk-luc reporter; % of 3 µM dafachronic acid response; 370,000 tested, 1% active; activation, % at 6.8 µM; Nuclear hormone receptor DAF-12 (Strongyloides stercoralis);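 active = activation above the mean over all tested compounds plus 3 SD, cut at about 0.9% in these data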;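 also: 0% = DMSO-only wells and 100% = 3 µM delta7-dafachronic acid wells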
esBAF inh – Bmi1 luciferase reporter increase in mESCs, primary screen, esBAF inhibitor project, mouse ES cells, Bmi1 luciferase knock-in, single point; 24 h; 100% = twice the neutral-well signal; reporter increase, % at 12.5 µM; 350,000 tested, 2% active; in the data active = activation above about 40%; inconclusive = no clear call, values can overlap the other calls;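 also: 0% = median of the plate's neutral control wells and 100% = double that signal; a rise in the Bmi1 reporter signal indicates esBAF inhibition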
hcDAF-12 act – H. contortus DAF-12 nuclear receptor activators, primary screen, cell-based, luminescence, HEK293, lit1-tk-luc reporter; HEK293 hcDAF-12 lit1-tk-luc reporter; 0% DMSO, 100% Δ7-dafachronic acid; 370,000 tested, 1.4% active; activation, % at 6.8 µM; AID 652067, 2013;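 active = activation above the mean of all tested compounds plus 3 SD, cut at about 5.5% in these data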;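 also: 100% = response to 3 µM Δ7-dafachronic acid high control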
DAX1 StAR inh – DAX1 (NR0B1) inhibitors on StAR promoter, primary screen, cell-based, luminescence, SF-1 (NR5A1), full-length DAX-1; HEK293T StAR-luciferase reporter, SF-1/DAX-1 repression relief; inhibition, % at 6.8 µM; 370,000 tested, 1.1% active; AID 652010, 2013;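 active = inhibition above the mean over all tested compounds plus 3 SD, cut at about 3.6% in these data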;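 also: 0% = DAX-1 cells with DMSO and 100% = cells lacking DAX-1 with DMSO; higher inhibition means more luminescence from relief of DAX-1 repression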
hgDAF-12 ag – H. glycines DAF-12 receptor agonists, primary screen, cell-based, luminescence, HEK293, GAL4 fusion, UAS-luciferase. Nuclear hormone receptor DAF-12 (Heterodera glycines), GAL4 fusion. HEK293 GAL4-hgDAF12 UAS-luciferase reporter, agonist luminescence; normalized to butyrate control. activation, % at 6.8 µM. 370,000 tested, 1.8% active;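 active = activation above a cutoff set at the mean of all screened compounds plus 3 SD, cut at about 10% in these data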;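 also: 0% = DMSO wells and 100% = sodium butyrate wells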
* = called active by the depositor; ? = inconclusive; / = not tested or not shown.

SMILES	Wnt bcat act	ssDAF12 agonist	esBAF inh	hcDAF-12 act	DAX1 StAR inh	hgDAF-12 ag
COCC1CCN(C(=O)c2cc(COc3ccc4c(c3)CCCC4)on2)C1 (stereo unspecified)	-1	-1	/	-2	-1	-1
CCCNC(=O)C[C@H]1CC[C@H]2[C@@H](COC[C@@H](O)CN2C(=O)Nc2ccc3c(c2)OCO3)O1	/	/	41*	/	/	/
Cc1ccc2c(c1)COc1c3ccc(C(=O)NCC4CC4)cc3nn1-2	18	-2	94*	0	1	7
C[C@@H](NC(=O)[C@H]1[C@H](CO)[C@H]2Cn3c(cccc3=O)[C@H]2N1CC1CC1)c1ccccc1	/	/	1	/	/	/
COc1ccccc1-c1cn(CC[C@H]2CC[C@H](NC(=O)c3cnccn3)[C@H](CO)O2)nn1	/	/	6	/	/	/
COc1ccc2nc(SCC(=O)NC(C)(C)C)[nH]c2c1	/	-1	27	0	1	5
C[C@@H]1CN([C@@H](C)CO)C(=O)Cc2cc(NC(=O)c3ccncc3)ccc2O[C@@H]1CN(C)C(=O)NC1CCCCC1	/	/	4	/	/	/
CCC(=O)N(C)C[C@H]1Oc2cc(-c3ccc(OC)cc3)ccc2S(=O)(=O)N([C@@H](C)CO)C[C@H]1C	/	/	-2	/	/	/
Cc1ccccc1C(=O)NC1CCCCN(Cc2cccc(Cl)c2)C1=O (stereo unspecified)	/	1.0*	/	-3	-1	2
COC(=O)c1ccc(-c2ccc(/C=N/N3C(=O)C4C5C=CC(CC5)C4C3=O)o2)cc1 (stereo unspecified)	28	-1	60*	3	1	6
CC=Cc1ccc2n(c1=O)C[C@H]1[C@H](CO)[C@@H](C(=O)NCc3ccc(F)cc3)N(CC)[C@@H]21 (mixture of isomers)	/	/	1	/	/	/
COc1ccc(-c2ccc3c(c2)O[C@@H](CN(C)C(C)=O)[C@@H](C)CN([C@@H](C)CO)S3(=O)=O)cc1	/	/	6	/	/	/
O=C(Cc1nc2ccccc2[nH]1)c1ccc([N+](=O)[O-])cc1	58*	-1	/	4	1	5
N#C/C(=C/c1cccs1)c1ccccn1	44*	0	/	3	2	8
O=C(N[C@@H]1CC[C@H](CCNC(=O)C2CCCC2)O[C@@H]1CO)c1ccncc1	/	/	0	/	/	/
O=C(Nc1ccc(-c2nc3ccccc3o2)cc1)c1cccnc1	42*	-1	50*	0	1	6
Cc1cnc(NC(=O)CCc2ccccc2)s1	10	-1	18	-1	-1	6
O=C(Nc1ccc2c(c1)[C@@H]1C[C@@H](CC(=O)N3CCc4ccccc4C3)O[C@H](CO)[C@@H]1O2)NC1CCCC1	/	/	8	/	/	/
Cc1ccc(C)c(NC(=O)CSc2nccn2Cc2ccco2)c1	7	-1	56*	3	-1	5
O=C(C[C@@H]1CC[C@@H]2[C@H](COC[C@H](O)CN2C(=O)Nc2ccc(C(F)(F)F)cc2)O1)NCCc1ccncc1	/	/	-2	/	/	/
COc1ccc2[nH]cc(C(=O)CN3CCC(C)CC3)c2c1	/	1.3*	30	3	1	7
CCOC(=O)NC(=O)C(=CNc1ccc(C)cc1)C(=O)NC(=O)OCC	-1	0	/	6.5*	0	0
O=C(COC(=O)c1ccccc1Br)NCCN1C(=O)CSC1=O	4	-1	/	1	0	3
Oc1csc(Cc2nc(-c3ccc4ccccc4c3)cs2)n1	/	1.1*	69*	6.3*	3	6
O=[N+]([O-])c1ccc(/C=C/c2ccc3cccc([N+](=O)[O-])c3n2)cc1	/	-1	/	-1	-1	5
SMILES	Wnt bcat act	ssDAF12 agonist	esBAF inh	hcDAF-12 act	DAX1 StAR inh	hgDAF-12 ag
COCCNC(=O)c1cc(-c2cccc(OC)c2)on1	/	0	11	1	2	11*
C[C@@H]1CN([C@H](C)CO)S(=O)(=O)c2ccc(C#Cc3ccncc3)cc2O[C@H]1CN(C)C(=O)C1CCOCC1	/	/	11	/	/	/
O=C(OCc1ccccc1)c1ccccc1	0	-2	14	-1	1	-2
Cn1c2ccccc2c2cc([N+](=O)[O-])ccc21	3	-1	4	-1	1	3
COc1cccc2cc(-c3ccccc3)oc12	23	-1	34	-2	0	0
O=C(NN=Cc1c[nH]c2ccccc12)NN=Cc1c[nH]c2ccccc12	-4	1	21	2	0	-2
O=C(Nc1ccccc1)Nc1nnc(-c2ccccc2)s1	33*	-1	51*	-1	0	0
Cc1ccc(OCCSc2nc(N)cc(N)n2)cc1	13	0	/	0	2	6
COc1cccc(NC(=O)CN(C)C(=O)c2cc(S(=O)(=O)N3CCCCC3)ccc2Cl)c1	0	0	3	-2	4.2*	-2
C/C(=N\NC(=O)COc1ccc(C)cc1C(C)C)c1ccc(-n2ccnc2)cc1	/	-2	7	-3	0	11*
c1ccc(Nc2nnc(-c3cccc4ccccc34)o2)cc1	38*	1.2*	/	6.3*	2	8
CNC(=O)c1ccc(-c2nc(-c3ccccc3)cs2)cc1	10	-1	52*	-1	2	2
C[C@@H]1CN([C@H](C)CO)C(=O)c2cccc(NC(=O)C3CCCCC3)c2O[C@@H]1CN(C)S(=O)(=O)c1cccs1	/	/	3	/	/	/
Cc1ccc(N/C=C/C(=O)c2ccco2)c(O)c1	56*	-2	?	-1	1	0
O=C(NCC[C@H]1CC[C@H](NS(=O)(=O)c2ccc(Cl)cc2)[C@H](CO)O1)c1ccc2c(c1)OCO2	/	/	0	/	/	/

From PubChem
